Data reported in PubChem BioAssay AID1159580 (chemical genetic matrix, 2015).
The campaign covered roughly 5,500 compounds. About 2,000 (36%) were called active. Not shown: some 18% with an inconclusive outcome. No stated cut-off is given here; in the data, active means normalized growth mostly below about 0.91 (no sharp cut-off); inconclusive means no clear call, values can overlap the other calls; inactive means mostly above about 0.92. Some of the results follow.

Assay: chemical genetic growth profiling, strain panel (AID 1159580);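 further: tested at 20 µM; growth read once vehicle control cultures reached saturation at 30 °C; 1 = growth at the plate median or of vehicle wells; lower values mean less growth of the strain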
Settings: growth OD

Measured: normalized growth

CC(=O)O[C@]1(C(C)=O)CCC2C3C[C@H](C)C4=CC(=O)CC[C@]4(C)C3CC[C@@]21C (stereo partly drawn)
active: S. cerevisiae deletion strains, locus YLL001W, strain dnm1, hits give low values 0.894 | S. cerevisiae deletion strains, locus YLR221C, strain rsa3, hits give low values 0.9 | S. cerevisiae deletion strains, locus YLR262C, strain YPT6 (second series), hits give low values 0.815 | S. cerevisiae deletion strains, locus YLR320W, strain mms22, hits give low values 0.875 | S. cerevisiae deletion strains, locus YLR418C, strain cdc73, hits give low values 0.829 | S. cerevisiae deletion strains, locus YNL071W, strain lat1, hits give low values 0.876
inactive: S. cerevisiae deletion strains, locus YJR075W, strain HOC1, hits give low values 0.99 | S. cerevisiae deletion strains, locus YKL009W, strain mrt4, hits give low values 0.973 | S. cerevisiae deletion strains, locus YKL068W, hits give low values 0.971 | S. cerevisiae deletion strains, locus YKL085W, strain MDH1 (second series), hits give low values 0.977 | S. cerevisiae deletion strains, locus YKL085W, strain MDH1, hits give low values 0.977 | S. cerevisiae deletion strains, locus YKL160W, strain elf1, hits give low values 0.911 | S. cerevisiae deletion strains, locus YKL190W, strain CNB1, hits give low values 0.989 | S. cerevisiae deletion strains, locus YKR001C, strain vps1, hits give low values 0.956 | S. cerevisiae deletion strains, locus YKR026C, strain gcn3, hits give low values 0.981 | S. cerevisiae deletion strains, locus YKR091W, strain srl3, hits give low values 0.959 | S. cerevisiae deletion strains, locus YLL026W, hits give low values 0.976 | S. cerevisiae deletion strains, locus YLL041C, strain sdh2, hits give low values 0.968 | S. cerevisiae deletion strains, locus YLR027C, strain aat2, hits give low values 0.976 | S. cerevisiae deletion strains, locus YLR039C, strain RIC1, hits give low values 1.05 | S. cerevisiae deletion strains, locus YLR058C, strain SHM2, hits give low values 0.979 | S. cerevisiae deletion strains, locus YLR102C, strain apc9, hits give low values 0.989 | S. cerevisiae deletion strains, locus YLR113W, strain HOG1, hits give low values 0.965 | S. cerevisiae deletion strains, locus YLR258W, strain gsy2, hits give low values 0.949 | S. cerevisiae deletion strains, locus YLR262C, strain YPT6, hits give low values 0.957 | S. cerevisiae deletion strains, locus YLR268W, strain sec22, hits give low values 0.977 | S. cerevisiae deletion strains, locus YLR330W, strain CHS5, hits give low values 0.988 | S. cerevisiae deletion strains, locus YLR342W, strain FKS1 (second series), hits give low values 0.984 | S. cerevisiae deletion strains, locus YLR342W, strain FKS1, hits give low values 0.948 | S. cerevisiae deletion strains, locus YLR357W, strain rsc2, hits give low values 0.939 | S. cerevisiae deletion strains, locus YLR370C, strain arc18, hits give low values 0.925 | S. cerevisiae deletion strains, locus YLR371W, strain rom2, hits give low values 0.985 | S. cerevisiae deletion strains, locus YLR384C, strain iki3, hits give low values 0.977 | S. cerevisiae deletion strains, locus YML016C, strain PPZ1, hits give low values 0.996 | S. cerevisiae deletion strains, locus YML032C, strain rad52, hits give low values 0.984 | S. cerevisiae deletion strains, locus YML120C, strain ndi1, hits give low values 0.916 | S. cerevisiae deletion strains, locus YML124C, strain tub3, hits give low values 0.986 | S. cerevisiae deletion strains, locus YMR058W, strain fet3, hits give low values 0.968 | S. cerevisiae deletion strains, locus YMR078C, strain ctf18, hits give low values 0.97 | S. cerevisiae deletion strains, locus YMR125W, strain sto1, hits give low values 0.947 | S. cerevisiae deletion strains, locus YMR129W, hits give low values 0.972 | S. cerevisiae deletion strains, locus YMR205C, strain PFK2, hits give low values 0.906 | S. cerevisiae deletion strains, locus YMR223W, strain ubp8, hits give low values 0.917 | S. cerevisiae deletion strains, locus YMR231W, strain pep5, hits give low values 0.978 | S. cerevisiae deletion strains, locus YMR263W, strain SAP30, hits give low values 0.989 | S. cerevisiae deletion strains, locus YMR307W, strain GAS1, hits give low values 0.992 | S. cerevisiae deletion strains, locus YNL067W, strain RPL9B, hits give low values 0.993 | S. cerevisiae deletion strains, locus YNL153C, strain GIM3, hits give low values 0.983 | S. cerevisiae deletion strains, locus YNL183C, strain NPR1, hits give low values 0.951 | S. cerevisiae deletion strains, locus YNL209W, strain ssb2, hits give low values 0.958 | S. cerevisiae deletion strains, locus YNL233W, strain BNI4, hits give low values 0.989 | S. cerevisiae deletion strains, locus YNL248C, strain rpa49, hits give low values 0.955 | S. cerevisiae deletion strains, locus YNL250W, strain rad50, hits give low values 0.986 | S. cerevisiae deletion strains, locus YNL271C, strain bni1, hits give low values 0.969 | S. cerevisiae deletion strains, locus YNL298W, strain CLA4, hits give low values 0.953 | S. cerevisiae deletion strains, locus YNL307C, strain MCK1, hits give low values 0.914 | S. cerevisiae deletion strains, locus YNL322C, strain KRE1 (second series), hits give low values 0.962 | S. cerevisiae deletion strains, locus YNR049C, strain mso1, hits give low values 0.974 | S. cerevisiae deletion strains, locus YNR052C, strain pop2, hits give low values 0.994 | S. cerevisiae deletion strains, locus YOL012C, strain htz1 1.07 | S. cerevisiae deletion strains, locus YOL147C, strain pex11, hits give low values 0.983 | S. cerevisiae deletion strains, locus YOR001W, strain rrp6, hits give low values 1.01 | S. cerevisiae deletion strains, locus YOR061W, strain CKA2, hits give low values 0.987 | S. cerevisiae deletion strains, locus YOR069W, strain VPS5, hits give low values 0.984 | S. cerevisiae deletion strains, locus YOR070C, strain gyp1, hits give low values 0.967 | S. cerevisiae deletion strains, locus YOR080W, strain dia2, hits give low values 0.97 | S. cerevisiae deletion strains, locus YOR083W, strain WHI5, hits give low values 0.927 | S. cerevisiae deletion strains, locus YOR106W, strain vam3, hits give low values 0.95 | S. cerevisiae deletion strains, locus YOR136W, strain idh2, hits give low values 1 | S. cerevisiae deletion strains, locus YOR144C, strain elg1, hits give low values 0.997 | S. cerevisiae deletion strains, locus YOR184W, strain ser1, hits give low values 0.875 | S. cerevisiae deletion strains, locus YOR231W, strain MKK1, hits give low values 0.998 | S. cerevisiae deletion strains, locus YOR265W, strain rbl2, hits give low values 0.986 | S. cerevisiae deletion strains, locus YOR270C, strain vph1, hits give low values 0.867 | S. cerevisiae deletion strains, locus YOR290C, strain snf2, hits give low values 0.873 | S. cerevisiae deletion strains, locus YOR316C, strain cot1, hits give low values 0.986 | S. cerevisiae deletion strains, locus YPL051W, strain arl3, hits give low values 0.937 | S. cerevisiae deletion strains, locus YPL055C, strain LGE1, hits give low values 0.963 | S. cerevisiae deletion strains, locus YPL078C, strain atp4, hits give low values 0.939 | S. cerevisiae deletion strains, locus YPL106C, strain sse1, hits give low values 0.991 | S. cerevisiae deletion strains, locus YPL240C, strain hsp82, hits give low values 0.967 | S. cerevisiae deletion strains, locus YPL256C, strain CLN2, hits give low values 1 | S. cerevisiae deletion strains, locus YPR119W, strain clb2, hits give low values 0.986 | S. cerevisiae deletion strains, locus YPR141C, strain kar3, hits give low values 0.954 | S. cerevisiae deletion strains, locus YPR163C, strain tif3, hits give low values 0.982 | S. cerevisiae deletion strains, locus YPR167C, strain met16, hits give low values 0.982 | S. cerevisiae deletion strains, strain wtn01, hits give low values 0.955 | S. cerevisiae strains, strain wild type, hits give low values 0.991
